Reference: PubChem BioAssay
Unmarked numbers belong to inactive results. For some assays here: Results with a measured potency or affinity are listed apart. The source made the active and inactive calls. Unless noted, how the calls were made is not given here.

What was measured:
[1] = antimalarial activity against Dd2 strain (AID 2302;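 active means growth inhibition above 50% at the single 2 µM test dose, taken to imply half-maximal potency below 2 µM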;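 further: 0% = DMSO untreated growth and 100% = chloroquine plus artemisinin killed control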); conditions: P. falciparum Dd2 in RBCs, LDH growth readout, 72 h; at 2 µM; hits give high values
[2] = human hepatoma cell viability loss – ATP luminescence, cytotoxicity control for P. falciparum antimalarial project, primary screen (AID 2303;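 active means inhibition above 50%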;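 further: 0% = DMSO wells and 100% = digitonin-killed cells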); conditions: HepG2 viability, 24-48 h, at 10 µM, hits give high values
[3] = biological target: L-lactate dehydrogenase (Plasmodium falciparum (isolate CDC / Honduras)) (UniProt Q27743); test: PfLDH activity inhibition – cell lysate, 3D7 strain, counter-screen for P. falciparum growth inhibition project (AID 2304);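 further: 0% = vehicle and 100% = reference inhibitor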; conditions: P. falciparum 3D7 crude extract, LDH APAD/NBT absorbance; at 2 µM; hits give high values
[4] = inhibition of 3D7 malaria parasite growth – strain 3D7 (AID 2306);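 further: 0% = DMSO wells and 100% = chloroquine plus artemisinin control wells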; conditions: P. falciparum 3D7 erythrocytic growth, LDH absorbance, 72 h; at 2 µM; hits give high values
[5] = biological target: Calcium-dependent protein kinase 1 (Plasmodium falciparum (isolate 3D7)) (UniProt P62344); test: PfCDPK1 kinase inhibitors, biochemical, TCAMS library (AID 1159585; cut-off not given, nearly all actives have IC50 up to about 0.98 µM;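 further: inhibitors leave more ATP so luminescence rises with inhibition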); conditions: recombinant PfCDPK1, Kinase-Glo ATP depletion luminescence
[6] = biological target: Plasmodium falciparum protein kinase 6 (PK6, PF3D7_1337100) (UniProt Q8IDW1); test: PfPK6 kinase inhibitors, biochemical, TCAMS library (AID 1159586); conditions: recombinant PfPK6, Kinase-Glo ATP depletion luminescence
[7] = biological target: Protein kinase 7 (PK7), Plasmodium falciparum 3D7 (PF3D7_0213400) (UniProt Q7YTF7); test: inhibition of Plasmodium PK7 catalytic activity – biochemical, TCAMS antimalarial set, Kinase-Glo luminescence (AID 1159587); conditions: recombinant PfPK7, Kinase-Glo ATP depletion luminescence
[8] = biological target: Calcium-dependent protein kinase 4 (Plasmodium falciparum (isolate 3D7)) (UniProt Q8IBS5); test: PfCDPK4 kinase inhibitors, biochemical, TCAMS library (AID 1159588; cut-off not given, nearly all actives have IC50 up to about 0.91 µM); conditions: recombinant PfCDPK4, Kinase-Glo ATP depletion luminescence
Chain of Calcium-dependent protein kinase 4 (Plasmodium falciparum (isolate 3D7)) (Q8IBS5 whole entry, looked up): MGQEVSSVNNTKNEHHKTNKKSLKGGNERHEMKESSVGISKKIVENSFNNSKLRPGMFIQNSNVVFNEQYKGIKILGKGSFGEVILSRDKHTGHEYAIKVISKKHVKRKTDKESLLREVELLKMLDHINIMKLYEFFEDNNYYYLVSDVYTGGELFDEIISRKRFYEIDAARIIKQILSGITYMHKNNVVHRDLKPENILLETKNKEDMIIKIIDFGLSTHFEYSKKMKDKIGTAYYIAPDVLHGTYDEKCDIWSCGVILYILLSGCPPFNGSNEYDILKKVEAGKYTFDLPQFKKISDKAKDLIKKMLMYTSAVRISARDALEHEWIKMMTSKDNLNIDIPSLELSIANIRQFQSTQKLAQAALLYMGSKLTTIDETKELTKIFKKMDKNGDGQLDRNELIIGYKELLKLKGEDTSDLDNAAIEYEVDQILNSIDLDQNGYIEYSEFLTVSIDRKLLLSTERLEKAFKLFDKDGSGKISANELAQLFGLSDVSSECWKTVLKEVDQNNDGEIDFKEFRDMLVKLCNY

Chain of Plasmodium falciparum protein kinase 6 (PK6, PF3D7_1337100) (Q8IDW1 1-305): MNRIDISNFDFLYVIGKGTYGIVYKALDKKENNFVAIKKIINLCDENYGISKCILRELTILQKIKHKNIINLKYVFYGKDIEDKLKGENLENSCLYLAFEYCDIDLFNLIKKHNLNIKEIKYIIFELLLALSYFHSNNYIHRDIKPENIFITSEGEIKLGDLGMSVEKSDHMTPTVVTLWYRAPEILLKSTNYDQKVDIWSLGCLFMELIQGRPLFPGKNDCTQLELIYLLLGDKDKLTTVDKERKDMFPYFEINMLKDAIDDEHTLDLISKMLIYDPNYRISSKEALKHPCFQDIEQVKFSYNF
Chain of Protein kinase 7 (PK7), Plasmodium falciparum 3D7 (PF3D7_0213400) (Q7YTF7 1-343): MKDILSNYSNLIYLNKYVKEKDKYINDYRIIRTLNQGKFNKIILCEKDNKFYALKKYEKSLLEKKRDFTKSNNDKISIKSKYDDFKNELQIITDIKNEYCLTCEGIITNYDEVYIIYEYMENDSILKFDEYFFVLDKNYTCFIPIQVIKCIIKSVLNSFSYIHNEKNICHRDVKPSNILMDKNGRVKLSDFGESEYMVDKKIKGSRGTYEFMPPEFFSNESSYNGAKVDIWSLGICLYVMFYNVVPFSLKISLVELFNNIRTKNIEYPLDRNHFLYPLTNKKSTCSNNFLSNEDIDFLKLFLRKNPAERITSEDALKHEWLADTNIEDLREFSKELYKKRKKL
Chain of Calcium-dependent protein kinase 1 (Plasmodium falciparum (isolate 3D7)) (P62344 whole entry, looked up): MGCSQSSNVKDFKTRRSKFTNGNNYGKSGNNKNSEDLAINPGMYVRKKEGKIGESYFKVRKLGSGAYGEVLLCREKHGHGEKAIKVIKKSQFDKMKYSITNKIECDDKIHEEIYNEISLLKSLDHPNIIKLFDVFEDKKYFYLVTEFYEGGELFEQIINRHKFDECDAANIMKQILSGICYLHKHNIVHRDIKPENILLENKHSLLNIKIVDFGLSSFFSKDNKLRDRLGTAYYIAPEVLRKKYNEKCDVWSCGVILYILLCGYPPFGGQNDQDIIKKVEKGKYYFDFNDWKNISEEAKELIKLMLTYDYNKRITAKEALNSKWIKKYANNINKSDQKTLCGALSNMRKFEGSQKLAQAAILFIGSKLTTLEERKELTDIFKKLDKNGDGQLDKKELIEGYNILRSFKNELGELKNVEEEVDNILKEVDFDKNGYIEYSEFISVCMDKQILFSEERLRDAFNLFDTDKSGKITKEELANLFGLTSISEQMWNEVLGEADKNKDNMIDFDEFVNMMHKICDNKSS
Chain of L-lactate dehydrogenase (Plasmodium falciparum (isolate CDC / Honduras)) (Q27743 whole entry, looked up): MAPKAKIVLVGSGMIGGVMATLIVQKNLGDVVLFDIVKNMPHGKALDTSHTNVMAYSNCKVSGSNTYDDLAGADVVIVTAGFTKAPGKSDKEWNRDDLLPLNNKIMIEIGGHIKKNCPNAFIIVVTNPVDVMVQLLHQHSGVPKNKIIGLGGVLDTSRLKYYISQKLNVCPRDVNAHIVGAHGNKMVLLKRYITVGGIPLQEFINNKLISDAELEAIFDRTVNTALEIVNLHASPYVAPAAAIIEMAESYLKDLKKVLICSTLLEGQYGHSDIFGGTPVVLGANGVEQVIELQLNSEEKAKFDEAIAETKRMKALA

Structure (SMILES) | growth inhibition [1] | inhibition [2] | inhibition [3] [%] | growth inhibition [4] | outcome [5] | outcome [6] | outcome [7] | outcome [8]
CCOc1ccc(NC(=O)c2ccc(NCCCN3CC(C)CC(C)C3)c([N+](=O)[O-])c2)cc1 (stereo not given) | 60% (active) | 3% | -4 | 101% (active) | inactive | inactive | inactive | inactive
CCCCCCNCCOc1ccc(-c2nc(-c3ccccc3)c(-c3ccccc3)[nH]2)cc1 | 39% | 14% | -4 | 98% (active) | inactive | inactive | inactive | inactive
OC(CNCc1ccccc1Oc1ccccc1)c1cccc(C(F)(F)F)c1 (stereo not given) | 98% (active) | -1% | 10 | 104% (active) | inactive | inactive | inactive | inactive
CCc1ccccc1N=C1c2c(cccc2[N+](=O)[O-])C(=O)C1C(C)=O (stereo not given) | 96% (active) | -6% | 4 | 99% (active) | inactive | inactive | inactive | inactive
CCNCc1ccc(-c2cccc(-c3nc4ccccc4[nH]3)c2)cc1 | 18% | 26% | 4 | 102% (active) | inactive | inactive | inactive | inactive
COc1cc(Nc2ncc3c(C)nc(-c4cccc(Nc5ccc(CN6CCS(=O)(=O)CC6)cc5)c4)n3n2)cc(OC)c1OC | 79% (active) | 2% | 2 | 90% (active) | inactive | inactive | inactive | inactive
O=C(CCc1cnc[nH]1)Nc1ccc(-c2ccc(-c3nc4ccc(F)cc4[nH]3)cc2)cc1 | 58% (active) | 26% | -1 | 99% (active) | inactive | inactive | inactive | inactive
NCC(=O)Nc1cccc(Nc2nccc(-c3c(-c4cccc(NC(=O)c5ccccc5)c4)nn4ccccc34)n2)c1 | 87% (active) | 45% | 0 | 96% (active) | inactive | inactive | inactive | inactive
Cc1nnsc1C(=O)Nc1cccc(-c2cccc(-c3nc4ccccc4[nH]3)c2)c1 | 34% | 14% | 1 | 100% (active) | inactive | inactive | inactive | inactive
COc1ccc2nccc(NC(=O)C3CCC(NCc4cnc(SC)c([N+](=O)[O-])c4)CC3)c2n1 (stereo not given) | 44% | 8% | 5 | 89% (active) | inactive | inactive | inactive | inactive
COc1cccc(NC(=O)NC2CCN(CCCCCNC(=O)/C=C/c3ccc(Cl)c(Cl)c3)CC2)c1 | 8% | 14% | -1 | 102% (active) | inactive | inactive | inactive | inactive
COc1ccc(C2C(C(=O)Nc3ccc(C)cc3Br)c3ccccc3C(=O)N2C)cc1 (stereo not given) | 2% | 4% | 6 | 96% (active) | inactive | inactive | inactive | inactive
Cc1c(CNCCCNc2cc(=O)c3ccccc3[nH]2)sc(C(F)F)c1Br | 29% | 0% | 5 | 98% (active) | inactive | inactive | inactive | inactive
CCN(Cc1ccc(-c2ccc(C(F)(F)F)cc2)cc1)C(=O)Cn1c(SCc2cccc(F)c2F)cc(=O)c2cc(CN3CCCCC3)ccc21 | 50% (active) | 95% (active) | 2 | 101% (active) | inactive | inactive | inactive | inactive
COc1ccc(CCNc2nc(SCc3ccccc3Cl)nc3ccccc23)cc1OC | 2% | 27% | 0 | 94% (active) | inactive | inactive | inactive | inactive
CN(CCCN)CCCNc1ccnc2cc(Cl)ccc12 | -2% | 1% | -10 | 101% (active) | inactive | inactive | inactive | inactive
Cc1noc(C)c1-c1ccc2c(Nc3ccccc3C(C)(C)C)c(C(=O)NCc3ccc(C(F)(F)F)cc3)cnc2c1 | 50% (active) | 30% | 0 | 99% (active) | inactive | inactive | inactive | inactive
Fc1ccc(C(OCC2CCCN(Cc3cccc4cccnc34)C2)c2ccc(F)cc2)cc1 (stereo not given) | 97% (active) | 21% | 3 | 98% (active) | inactive | inactive | inactive | inactive
O=C(/C=C/c1ccc(-c2nc3ccc(Cl)cc3[nH]2)cc1)NC1CCN(Cc2ccccc2)CC1 | 92% (active) | 3% | 0 | 100% (active) | inactive | inactive | inactive | inactive
Clc1cccc(CNc2nc(NCCc3cnc[nH]3)nc(NC3CCCCC3)n2)c1 | 0% | 17% | 5 | 98% (active) | inactive | inactive | inactive | inactive

Structure (SMILES) | growth inhibition [1] | inhibition [2] | inhibition [3] [%] | growth inhibition [4] | outcome [5] | outcome [6] | outcome [7] | outcome [8]
COc1ccc2nccc([C@@H](O)CN3CCC(NCc4ccc5c(c4)NC(=O)CS5)CC3)c2n1 | 34% | 1% | -3 | 101% (active) | inactive | inactive | inactive | inactive
COc1ccc(C(C(=O)NC2CCN(C[C@H](O)c3ccnc4ccc(OC)cc34)CC2)N2CCN(c3ccc(F)cc3)CC2)cc1 (stereo not given in full) | 86% (active) | 16% | -6 | 97% (active) | inactive | inactive | inactive | inactive
Cc1ccccc1C1CCN(C2CCC(NC(=O)c3ccc4c(c3)-c3nocc3C(C)O4)CC2)CC1 (stereo not given) | 37% | 68% (active) | 4 | 88% (active) | inactive | inactive | inactive | inactive
COc1ccc2c(CCNc3nc(SC)ncc3C(=O)NCCc3ccc(F)cc3)c[nH]c2c1 | 49% | 3% | -1 | 91% (active) | inactive | inactive | inactive | inactive
O=C(Nc1ccc(Cl)cc1)c1ccc(CN2CCCN(Cc3cccc(F)c3)CC2)cc1 | 8% | 59% (active) | 6 | 91% (active) | inactive | inactive | inactive | inactive
Cc1ccc(OCC2CCN(c3ncc(C(=O)NC4CC4)cc3Cl)CC2)cc1 | 72% (active) | 2% | 0 | 88% (active) | inactive | inactive | inactive | inactive
CC(=O)Nc1ccc(OCCCCN(Cc2ccccc2C(F)(F)F)c2ccc(C#N)c(C(F)(F)F)c2)c(Cl)c1 | 71% (active) | -1% | -3 | 98% (active) | inactive | inactive | inactive | inactive
Cc1ccc(S(=O)Cc2ccc(Cl)cc2)cc1 (stereo not given) | 5% | 8% | -2 | 98% (active) | inactive | inactive | inactive | inactive
COc1ccc2nccc([C@@H](O)CN3CCC(NC(=O)/C=C/c4ccc(F)c5ccccc45)CC3)c2c1 | 75% (active) | 37% | 0 | 100% (active) | inactive | inactive | inactive | inactive
CC(C)(C)c1ccc(NC(=O)c2ccc(CN3CCCN(Cc4cccc(Cl)c4)CC3)cc2)cc1 | 7% | 43% | -3 | 96% (active) | inactive | inactive | inactive | inactive
Cn1cncc1C(=O)Nc1cccc(-c2ccc(-c3nc4ccccc4[nH]3)cc2)c1 | 11% | -5% | 1 | 99% (active) | inactive | inactive | inactive | inactive
COc1ccccc1C(C)NCC(=O)Nc1cc(C(F)(F)F)ccc1Cl (stereo not given) | 85% (active) | 4% | -3 | 97% (active) | inactive | inactive | inactive | inactive
CCCc1cc(OC)c(CC2c3cccc(O)c3CCN2C)cc1OC (stereo not given) | 99% (active) | 3% | 0 | 100% (active) | inactive | inactive | inactive | inactive
CCn1ncc(Cl)c1CN(C)S(=O)(=O)c1ccc(Br)cc1 | 70% (active) | 9% | 4 | 90% (active) | inactive | inactive | inactive | inactive
N#Cc1ccc(CN2CCC(Oc3ccc(NC(=O)c4cccs4)cc3)CC2)cc1 | 82% (active) | 10% | -3 | 83% (active) | inactive | inactive | inactive | inactive
COc1ccc2nccc(N3CCCN(CCNS(=O)(=O)c4ccc5c(c4)NC(=O)CS5)CC3)c2n1 | 15% | -2% | -9 | 97% (active) | inactive | inactive | inactive | inactive
CS(=O)(=O)CCNCc1ccc(-c2cc3c(Nc4ccc(OCc5cccc(F)c5)c(Cl)c4)ncnc3s2)[nH]1 | 95% (active) | 5% | 2 | 99% (active) | inactive | inactive | inactive | inactive
CN1CCCC1CCNCc1cccc(-c2cnc(N3CCCC(C)(C)C3)nc2)c1 (stereo not given) | 95% (active) | 99% (active) | 5 | 98% (active) | inactive | inactive | inactive | inactive
Cc1c(C)n(Cc2ccccc2)c2ncnc(OC3CCN(CC(=O)NCC4CC4)CC3)c12 | 79% (active) | 17% | -3 | 92% (active) | inactive | inactive | inactive | inactive
FC(F)(F)c1ccc(CSc2ccc3nnc(-c4ccccn4)n3n2)cc1 | 54% (active) | -2% | -1 | 95% (active) | inactive | inactive | inactive | inactive
